Rows were chosen to be rich in hits. Some 2.3% of all compounds tested hit in one or more screens of this group.
M1 PAM parental: nonselective activator or artifact in parental CHO-K1 calcium assay; ATP EC20, Fluo-8 calcium fluorescence; 0% at ATP EC20, 100% at ATP max; activation, % at 3 µM; 0.02% of 360,000 active; AID 602247;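 active means activation above the run cutoff, the mean activation of all test compounds plus 3 SD, cut at about 40% in these data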;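 further: peak over basal fluorescence ratio in a 140 s read after ATP addition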
CHRM1 agonist: human M1 muscarinic receptor agonism. P11229. CHO-K1 hM1, Fluo-8 calcium fluorescence, agonist mode; 0% DMSO, 100% acetylcholine EC100. activation, % at 3 µM. 0.33% of 360,000 active. AID 588814;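 active means activation above the run's mean compound activation plus 3 SD, cut at about 16% in these data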;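 further: peak over basal fluorescence ratio within a 140 s kinetic read after compound addition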
Target sequence (P11229 whole entry, looked up): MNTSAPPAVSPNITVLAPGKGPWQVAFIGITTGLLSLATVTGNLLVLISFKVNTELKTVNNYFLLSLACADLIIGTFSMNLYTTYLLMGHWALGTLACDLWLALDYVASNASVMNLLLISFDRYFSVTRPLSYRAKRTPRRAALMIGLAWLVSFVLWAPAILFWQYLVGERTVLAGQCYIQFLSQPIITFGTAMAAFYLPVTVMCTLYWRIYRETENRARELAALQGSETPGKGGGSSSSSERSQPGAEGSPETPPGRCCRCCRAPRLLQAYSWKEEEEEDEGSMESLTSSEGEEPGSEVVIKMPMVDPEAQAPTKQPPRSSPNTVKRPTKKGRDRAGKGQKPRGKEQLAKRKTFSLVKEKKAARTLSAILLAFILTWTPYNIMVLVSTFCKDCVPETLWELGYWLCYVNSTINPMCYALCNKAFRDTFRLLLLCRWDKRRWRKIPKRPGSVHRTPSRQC
CHRM1 PAM: potentiates human M1 receptor response to acetylcholine. P11229. CHO-K1 hM1, Fluo-8 calcium fluorescence, ACh EC20; 0% = ACh EC20, 100% = maximal ACh. activation, % at 3 µM. 0.088% of 360,000 active. AID 588819; in the data active means activation above about 19%, passing the limit was not always enough
CHO-K1 Ca antag: M1 antagonist counterscreen hit in parental CHO-K1 cells; inhibition, % at 3 µM; 0.6% of 360,000 active; ATP-induced calcium, Fluo-8 fluorescence;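 active means inhibition above a per-plate cutoff, the plate's mean sample inhibition plus 3 SD, cut at about 24% in these data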
M1 antag: blocks human M1 muscarinic receptor; P11229; CHO-K1 hM1, Fluo-8 calcium fluorescence, ACh EC80 antagonist; inhibition, % at 3 µM; 1.3% of 360,000 active; AID 588852;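 active means percent inhibition above its own plate's cutoff, namely the mean of that plate's compound wells plus 3 SD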;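 further: peak over basal fluorescence ratio during 140 s after agonist addition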
M1 ag parental: counter-screen for M1 agonists: effect in parental CHO-K1 cells | AID 602248 | activation, % at 3 µM | Fluo-8 calcium fluorescence; scaled to maximal ATP response, vehicle zero | 0.48% of 360,000 active; in the data active means activation above about 15%;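 further: untransfected CHO-K1 host cells lacking M1 receptor as counterscreen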
Of the large screens only hits and unclear results are named; the others gave an inactive call; ! = a repeat was not active.

Cc1c(C(=O)N2CCCC2)sc(NC(=O)c2ccc(Cl)cc2)c1C#N	CHO-K1 Ca antag 24.3
CCOC(=O)CSc1nnc(CNc2ccc(Cl)cc2)n1Cc1ccccc1	none
CC1Cc2ccccc2N1S(=O)(=O)c1cccc(C(=O)N2CCN(c3ncccn3)CC2)c1 (stereo not given)	none
Cc1cccc(/C=N/NC(=O)c2cc(C)nc3ccccc23)n1	none
COCCn1c(N)c(N(Cc2ccccc2)C(=O)Cc2c(Cl)cccc2Cl)c(=O)[nH]c1=O	none
CCc1nn2cc(C(=O)c3cc(Cl)ccc3O)cnc2c1-c1ccc(F)cc1	M1 antag 43.0
c1ccc(CCCNc2ncnc3nc[nH]c23)cc1	CHRM1 agonist 21
Cc1ccc2c(c1)C(=O)C(=O)N2Cc1ccc(Cl)cc1	CHRM1 agonist 16.9
O=C(NCCCN1CCC(Cc2ccccc2)CC1)C1CC(=O)N(C2CCCC2)C1 (stereo not given)	M1 antag 33
O=C(Nc1cc(F)c(Br)cc1F)c1ccc(Cl)cc1	M1 antag 39.1
Cc1sc2ncnc(N3CCN(CCOc4ccc(Cl)cc4)CC3)c2c1C	M1 antag 43
CC(C)CC(NC(=O)C1CCC(=O)N1C(=O)OCc1ccccc1)C(=O)NC(Cc1ccccc1)C(N)=O (stereo not given)	none
O=C(NC1CCCCC1)c1nc(C2CCNCC2)oc1-c1ccccc1	none
COc1ccc(NC(=O)N(C)C[C@H]2Oc3c(NC(=O)Nc4ccc5c(c4)OCO5)cccc3C(=O)N([C@H](C)CO)C[C@@H]2C)cc1	none
Cc1ccccc1Nc1ccc([N+](=O)[O-])cn1	none
Cc1[nH]c(=O)c(S(=O)(=O)c2ccccc2)c(C)c1Cl	none
Cc1c(CCOC(=O)c2cc([N+](=O)[O-])cc([N+](=O)[O-])c2)sc[n+]1CC(=O)c1ccccc1	none
COc1ccc(NC(=O)C2(C)CCN2Cc2cccc(OC)c2F)cc1OC (stereo not given)	none
Cc1cc(C)c(NC(=O)CN2CCN3CCCC3C2)c(C)c1 (stereo not given)	CHRM1 PAM 28.6!
COc1cc(C2CC(=O)C=C(O)C2)cc(OC)c1OC (stereo not given)	CHO-K1 Ca antag 24.8
CCOc1ccc(S(=O)(=O)Nc2cccc(C(=O)NCC(c3ccccc3)N(C)C)c2)cc1 (stereo not given)	none
CC1(C)CC(=O)c2c(O)cc(OCC(=O)Nc3ccc(S(N)(=O)=O)cc3)cc2O1	none
Nc1nonc1-n1nnc(C(=O)N/N=C/c2cccnc2)c1CSc1ccc(Cl)cc1	M1 ag parental 15.7
CC1(c2ccccc2Cl)NC(=O)N(CC(=O)NCc2ccc3c(c2)OCO3)C1=O (stereo not given)	CHRM1 PAM 29
COc1ccc(CC(=O)NC(C)c2nnc(SCC(=O)c3ccc(Br)cc3)n2C)cc1 (stereo not given)	none
O=C(Nc1cccc(S(=O)(=O)NC2=NCCC2)c1)c1cn(-c2ccccc2)nc1-c1ccc(F)cc1	none
O=C(CNC(=O)c1ccc(Br)o1)NC12CC3CC(CC(C3)C1)C2	none
CCCCNC(=O)c1ccc2nc(CC)c(N(CC)CCOC)n2c1	none
C/C(=N\N1CCN(c2ccccc2)CC1)c1ccccc1O	none
CC1CC(C)CN(CCOCCSc2ccc(Cl)cc2)C1 (stereo not given)	M1 antag 35
CCNC(=O)C1(C)CCCN1C(=O)c1ccc(C#N)cc1 (stereo not given)	none
Cc1onc(-c2ccccc2)c1C(=O)OCC(=O)NC(C)c1ccc(Cl)cc1 (stereo not given)	none
N#CC1=C(N)OC2=C(CC/C2=C\c2ccccc2Cl)C1c1ccccc1Cl (stereo not given)	none
CCN(CC)CCOC(=O)C1(c2ccccc2)CCOCC1	none
Nc1nonc1-n1nnc(C(=O)N/N=C/c2cccnc2)c1CSc1ccccc1	none
Cn1c(N)c(C(=O)COC(=O)c2cc(S(=O)(=O)N3CCCCC3)ccc2Cl)c(=O)n(C)c1=O	none
Cc1cc(NC(=O)C2CC(=O)N(c3cccc(Cl)c3)C2)no1 (stereo not given)	M1 ag parental 16
COc1ccc(NC(=O)COc2coc(CN3CCc4ccccc4C3)cc2=O)cc1	none
Cc1c(C(=O)NCc2cccc([N+](=O)[O-])c2)sc(=O)n1Cc1ccccc1F	M1 antag 67
O=C(O)C/C=C(/NC(=O)OCc1ccccc1)C(=O)OCc1ccccc1	none
OC(CN1c2ccccc2Sc2ccccc21)Cn1nnc2ccccc21 (stereo not given)	none
COc1ccc(OC)c(S(=O)(=O)NCC(c2cccs2)N2CCc3ccccc3C2)c1 (stereo not given)	none
O=C(CSc1nnc2n1CCCN2)c1ccc([N+](=O)[O-])cc1	M1 ag parental 18.7
O=C(Nc1cccc(F)c1)C1CCN(S(=O)(=O)c2cccc3nonc23)CC1	M1 ag parental 20
O=C(Nc1cc(Sc2ccccn2)cc([N+](=O)[O-])c1)c1ccc([N+](=O)[O-])cc1	M1 antag 23.7
C#CCNC(=O)C1=C[C@H](c2ccc3c(c2)OCO3)[C@@H](CCCO)[C@H](OCC)O1	none
Cc1ccc(C(=O)N/C(=C\c2cccnc2)C(=O)N2CCCC2)cc1	none
CCCCCCCCCn1c2c(c(=N)c3c1CCC3)CCC2	M1 antag 31.2
COc1ccc(CCNc2ncnc3c2oc2ccccc23)cc1OC	CHO-K1 Ca antag 44, M1 antag 40
S=C(NCC1CCCO1)c1ccc(Br)cc1 (stereo not given)	none
COc1ccccc1N1C(=O)c2cccc3c(N(C)CCO)ccc(c23)C1=O	none
O=C(Nc1cccc(F)c1)c1ccccc1	CHO-K1 Ca antag 36
CCOC(=O)c1c(C)n(C)c2cc(Br)c(C)cc12	none
CC(CN1C(C)CCCC1C)OC(=O)c1ccccc1F (stereo not given)	none
O=C(O)c1cc(Br)ccc1NS(=O)(=O)c1cccc2nsnc12	CHO-K1 Ca antag 27
COC(=O)COc1ccc(C2NC(=O)NC(c3ccccc3)=C2C(C)=O)cc1Br (stereo not given)	none
CC(C)Oc1cccc(C(=O)C2CCCN(Cc3ccc(Oc4ncccn4)cc3)C2)c1 (stereo not given)	M1 antag 83
Cc1ccc(NC(=S)Nc2ccc(Cl)c(Cl)c2)c(OC(F)F)c1	CHO-K1 Ca antag 26
COc1ccc(NS(=O)(=O)c2cccc(C(=O)NCC(c3ccccc3)N(C)C)c2)cc1 (stereo not given)	none

Bioassay records as filed in PubChem.
